Our source for the composite z-score and z-score values is PubChem BioAssay.

The source made the active and inactive calls. Unless noted, how the calls were made is not given here.

For assay [1], the system named is Wnt5a (protein binding on small-molecule microarray). In words: Wnt5a binders on small-molecule microarray, primary screen, biophysical, 635/667 nm fluorescence (AID 1142).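 Further: fluorescence read at 667 nm with signal to noise per printed feature.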 Conditions: 635 nm fluorescence, higher = more signal.
Assay [2] can be described thus: cell viability in Huh7 cells, primary screen, cytotoxicity control for HCV replication inhibitor project, CellTiter-Glo luminescence, basal, 48 h (AID 1143).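 Further: Huh7 hepatoma cells carrying a hepatitis C replication reporter with no stimulus; test concentration not given here.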 To be noted: Huh7 HCV replicon, higher = more signal, called active from +8 up or from −8 down. In general terms: ATP-based viability assays read luminescence as a measure of living cells.
A short description of assay [3]: P. aeruginosa biofilm formation inhibitors, primary screen, PAO1 strain, BacTiter-Glo luminescence, LB-PBS (AID 1144). Conditions: 12 h, higher = more signal.
Assay [4] can be described thus: CREB reporter modulators without forskolin, primary screen, cell-based, PC12, CRE-LacZ reporter, unstimulated (AID 1145). Conditions: no forskolin, luminescence, 4.5 h, higher = more signal, called active from +8 up or from −8 down.
Assay [5] in a line: CREB reporter modulators under forskolin, primary screen, cell-based, PC12, CRE-LacZ reporter, forskolin-stimulated (AID 1146).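 Further: PC12 cells with 6xCRE LacZ reporter stimulated by forskolin 10 µM; beta-galactosidase reporter signal reflecting CREB driven transcription.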 Conditions: luminescence, 4.5 h, higher = more signal, called active from +8 up or from −8 down.
Assay [6] deals with Streptavidin (Streptomyces avidinii) (UniProt P22629). In words: streptavidin binders on small-molecule microarray, primary screen, artefact control for SMM compound annotation, biophysical, 635/667 nm fluorescence (AID 1147).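 Further: signal reflects streptavidin binding to arrayed compounds as a control protein.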 Conditions: streptavidin binding, higher = more signal.
Chain of Streptavidin (Streptomyces avidinii) (P22629 whole entry, looked up): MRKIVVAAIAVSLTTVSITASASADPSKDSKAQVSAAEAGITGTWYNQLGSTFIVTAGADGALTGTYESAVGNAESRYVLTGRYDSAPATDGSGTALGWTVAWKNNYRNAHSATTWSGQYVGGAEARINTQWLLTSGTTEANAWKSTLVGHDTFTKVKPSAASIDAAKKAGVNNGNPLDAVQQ
Assay [7] in a line: small-molecule binders of probe aInhba, primary screen, biochemical, small-molecule microarray, 635/667 nm fluorescence (AID 1148).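 Further: score merges 667nm spot fluorescence with signal-to-noise for antibody binding to printed compounds.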 To be noted: higher = more signal.
The target in assay [8] is Torsin-1A (Homo sapiens) (UniProt O14656). In words: torsin A binders from cell lysate, primary screen, small-molecule microarray, wild-type, 635/667 nm (AID 1149). To be noted: COS7 hTOR1A-WT lysate, 635 nm fluorescence, higher = more signal.
Chain of Torsin-1A (Homo sapiens) (O14656 whole entry, looked up): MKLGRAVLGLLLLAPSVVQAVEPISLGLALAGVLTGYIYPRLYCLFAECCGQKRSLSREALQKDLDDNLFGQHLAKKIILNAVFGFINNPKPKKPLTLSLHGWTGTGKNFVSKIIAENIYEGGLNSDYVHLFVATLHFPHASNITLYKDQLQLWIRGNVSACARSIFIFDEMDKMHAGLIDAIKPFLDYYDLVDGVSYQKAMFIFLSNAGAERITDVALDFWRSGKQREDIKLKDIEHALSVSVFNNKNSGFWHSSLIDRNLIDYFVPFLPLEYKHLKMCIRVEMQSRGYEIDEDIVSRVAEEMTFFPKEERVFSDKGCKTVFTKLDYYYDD
Assay [9] shares this target. Description: small-molecule binders of mutant TOR1A in lysate, primary screen, cell lysate, small-molecule microarray, COS7 lysate, 635/667 nm fluorescence (AID 1150).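 Further: score pools 667 nm emission and signal to noise measuring lysate protein binding.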 Conditions: COS7 hTOR1A mutant lysate, 635 nm fluorescence, higher = more signal.
For assay [10], the system named is Sonic hedgehog protein (Shh). Description: small-molecule binders of Shh protein, primary screen, biochemical, small-molecule microarray, 635/667 nm fluorescence (AID 1151).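 Further: Shh protein binding to compounds spotted on small-molecule microarray slides; score combines spot fluorescence intensity with signal-to-noise across triplicate slides.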 To be noted: small-molecule microarray binding, 635 nm fluorescence; higher = more signal.

On to `C=C[C@H](COC(C)=O)NS(=O)(=O)c1ccc(Br)cc1`, for which the composite z-score in assay [1] was -0.0966; in assay [6], 1.16; in [7], -0.0762; in assay [8], 0.119; in [9], -0.214; in assay [10] it was 0.382. For the same compound, the z-score was 0.0651 (inactive) in [2], -0.0168 (inactive) in [3], 0.26 (inactive) in assay [4] and 0.678 (inactive) in [5].

On to `CN(C)CCCNC(=O)[C@@H]1c2ccccc2C(=O)N(Cc2ccc(OC(F)(F)F)cc2)[C@H]1c1ccc(CO)cc1`, for which the composite z-score is 0.0246 in assay [1]; 0.121 in assay [6]; -0.128 in assay [7]; -0.116 in assay [8]; 0.151 in assay [9]; 2.18 in assay [10]. In addition, the z-score in [2] was -1.35 (inactive); in [3], -1.42 (inactive); in [4], -0.114 (inactive); in [5], 0.77 (inactive).

Take `COCCCNC(=O)[C@]1(Cc2ccccc2CN=[N+]=[N-])N=C(c2ccc(OCCCO)cc2)O[C@@H]1c1ccccc1`: the composite z-score in [1] is 0.419; in [6] it was 0.723; in [7] it was -0.0736; in assay [8] it was 0.214; in [9] it was 0.311; in assay [10], -1.07. Also, the z-score was -4.93 (inactive) in assay [2], -0.436 (inactive) in assay [3], -0.0667 (inactive) in assay [4] and -0.577 (inactive) in [5].

As for `CC(C)C[C@@H]1NC(=O)[C@H]2C[C@@H](C(=O)NCCCCCC[N+](C)(C)C)[C@@H](c3cccc(OCCO)c3)N2C1=O`, the composite z-score in assay [1] is -0.0449; in assay [6] it was -0.368; in assay [7], 0.0855; in [8] it was 0.126; in [9], 0.62; in assay [10], 1.75. Besides, the z-score in [2] was -0.192 (inactive); in assay [3], -0.616 (inactive); in assay [4] it was -0.256 (inactive); in [5], -0.139 (inactive).

Turning to `CC[C@@H]1[C@H]2C3C(=O)N(CC)C(=O)C3CC(=O)[C@H]2[C@H](c2ccc(C)cc2)N1S(=O)(=O)c1ccc(C)cc1` (stereo not given in full), the composite z-score in assay [1] is 0.163; in [6], 1.4; in assay [7], -0.0986; in assay [8], -0.343; in assay [9], 0.112; in [10], 0.514. Besides, the z-score in assay [2] is -2.9 (inactive); in assay [3] it was 0.394 (inactive); in [4], -0.77 (inactive); in assay [5] it was -0.878 (inactive).

On to `COc1ccccc1CN1C(=O)c2ccccc2[C@](Cc2ccccc2I)(C(=O)NC(C)C)[C@@H]1c1ccc(CO)cc1`, for which the composite z-score came out at 0.449 in [1]; 1.13 in assay [6]; 0.0422 in assay [7]; 0.667 in assay [8]; 1.08 in [9]; 1.78 in assay [10]. In addition, the z-score in assay [2] is -3.63 (inactive); in [3], 0.0633 (inactive); in assay [4], -0.0243 (inactive); in assay [5] it was 1.08 (inactive).

As for `COC(=O)[C@H](Cc1ccccc1)N1CC(/C=C/C2CC2)=C[C@@H]1[C@@H](O)Cc1ccccc1`, the composite z-score in [1] was 0.624; in [6] it was 0.756; in assay [7] it was 0.0471; in assay [8] it was 0.957; in assay [9], -0.038; in assay [10] it was 1.81. Further, the z-score is -1.63 (inactive) in assay [2], -1.18 (inactive) in [3], 3.31 (inactive) in [4] and 5.89 (inactive) in assay [5].

`COC(=O)c1c(CC[C@@H](CO)NC(=O)N[C@H](Cn2cc(-c3ccccc3C)nn2)C(C)C)oc(C(C)=O)c1C(=O)OC`: the composite z-score was -0.338 in assay [1]; -0.0581 in [6]; -0.003 in assay [7]; -0.123 in assay [8]; -0.171 in assay [9]; -0.272 in assay [10]. Also, the z-score in [2] was -2.66 (inactive); in [3], -0.673 (inactive); in [4] it was 1.5 (inactive); in assay [5], -0.644 (inactive).

With `O=C1O[C@@H](c2ccccc2)[C@@H](c2ccccc2)N2[C@@H](c3ccccc3OCCO)[C@]3(C(=O)Nc4ccc(C#CC5=CCCCC5)cc43)[C@@H](C(=O)NC[C@H](O)c3ccccc3)[C@H]12`, the composite z-score in [1] was 0.361; in assay [6] it was 0.625; in assay [7] it was 0.162; in assay [8], 0.385; in assay [9] it was -0.0373; in assay [10] it was 1.99. Also, the z-score in assay [2] is -6.39 (inactive); in [3] it was -0.534 (inactive); in assay [4], -1.56 (inactive); in assay [5] it was -1.15 (inactive).

As for `CC(C)C(O)C1C=CC2C(=O)N(C)C(=O)C2N1N(c1ccccc1)c1ccccc1` (stereo not given), the composite z-score in assay [1] was -0.18; in [6], 0.0226; in assay [7], -0.0332; in assay [8] it was -0.141; in assay [9], 0.369; in [10], -1.28. For the same compound, the z-score in [2] was 0.909 (inactive); in assay [3], 0.633 (inactive); in assay [4] it was 0.0535 (inactive); in [5], -0.136 (inactive).

As for `C=CC[C@@]1(C(=O)O)N=C(c2ccc(OCCCO)cc2)O[C@@H]1c1ccccc1`, the composite z-score in assay [1] is 1.45; in [6] it was -1.72; in [7] it was -0.231; in assay [8], 4.37; in assay [9], 4.32; in assay [10], -0.198. Moreover, the z-score in assay [2] is 0.0076 (inactive); in assay [3], -0.385 (inactive); in assay [4] it was -0.491 (inactive); in [5], -1.2 (inactive).

Consider `C=C(CCCC)C(=O)CC[C@@H](OC(=O)c1ccccc1-c1ccccc1C(=O)O)c1cccc(OCCO)c1`, for which the composite z-score in assay [1] was 0.137; in [6], -0.6; in assay [7], -0.231; in assay [8], 0.604; in assay [9], 0.561; in [10], 1.68. Also, the z-score in [2] is -0.854 (inactive); in assay [3], 0.194 (inactive); in [4], 3.31 (inactive); in [5], 8.69 (active).

For the compound `C=CCOC(=O)[C@H]1[C@@H]2C(=O)O[C@@H](c3ccccc3)[C@@H](c3ccccc3)N2[C@@H](c2ccc(OCCOC(=O)[C@H]3C[C@H]4C(=O)N[C@@H](CCCC[N+](C)(C)C)C(=O)N4[C@H]3c3cccc(OCCO)c3)cc2)[C@]12C(=O)Nc1ccc(I)cc12`, the composite z-score in [1] was 0.419; in [6] it was -0.0117; in [7] it was -0.13; in assay [8], 0.485; in assay [9] it was 0.29; in [10], 1.03. The z-score in assay [2] is -0.587 (inactive); in [3] it was -1.08 (inactive); in [4], 0.415 (inactive); in assay [5] it was -0.0044 (inactive).

`COc1ccccc1CN1C(=O)c2ccccc2[C@@H](C(=O)NC(C)C)[C@@H]1c1ccc(CO)cc1`: the composite z-score in [1] was 0.428; in assay [6], 0.131; in assay [7], 0.46; in assay [8], -0.0764; in assay [9] it was 0.0096; in assay [10], 1.84. Besides, the z-score in assay [2] was -0.486 (inactive); in assay [3], 0.464 (inactive); in assay [4], -0.735 (inactive); in assay [5] it was -0.784 (inactive).
